Assay outcomes deposited in PubChem by Milwaukee Institute for Drug Discovery.
Hits are enriched below; roughly 7.6% of the tested compounds scored in any of these assays.
HCV NS3h FP: hepatitis C NS3 helicase inhibition, primary screen. NS3h Cy5-dT15 DNA binding, fluorescence polarization. AID 687043. inhibition, % at 100 µM. 16,000 tested, 1.6% active;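 active = inhibition above the average over every tested compound plus 3 SD, cut at about 40% in these data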
Cy5 interf NS3h: counter-screen for HCV NS3 helicase inhibitors: fluorescence interference; AID 720488; 16,000 tested, 6% active; Cy5-dT15 DNA with NS3h; actives lie on both sides; signal over control mean, under 1 quenches; fluorescence interference ratio at 100 µM;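 active = compound fluorescence over control fluorescence at most 0.8, a quencher, or at least a set upper limit, an enhancer; inactive = ratio between 0.8 and the set upper limit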
Numbers without * were called inactive.

SMILES	HCV NS3h FP	Cy5 interf NS3h
O=C(CCN1C(=O)/C(=C/c2cccs2)SC1=S)Nc1ccc(F)cc1	3	1
O=C1N/C(=N/N=C\c2ccccc2O)SC1Cc1ccc(Br)cc1 (stereo not drawn)	52*	1.1
O=C(CSc1nc2ccc([N+](=O)[O-])cc2[nH]1)c1ccc(Br)cc1	24	0.61*
CCCN1C(=O)c2ccccc2NC1c1cccc(F)c1 (stereo not drawn)	4	0.97
O=C(N/N=C\c1ccc(O)cc1)c1cc2ccccc2cc1O	-5	0.93
O=S(=O)(c1ccc2c(c1)C(=NO)c1cc(S(=O)(=O)N3CCCC3)ccc1-2)N1CCCC1	0	1
CC(=O)Nc1nc(-c2cc(C)ccc2C)cs1	19	1
COC(=O)c1ccc(-c2ccc(/C=C3/SC(=S)N(c4ccccc4)C3=O)o2)cc1	1	1
O=c1oc(-c2cccs2)nc2sc3c(c12)CCCCC3	-3	0.97
COc1cc(/C=C2\SC(=S)N(C(C)C(=O)O)C2=O)ccc1O (stereo not drawn)	14	1
CCOc1ccc(/C=C2\C(=O)NC(=S)N(c3ccc(C)cc3)C2=O)cc1Cl	6	0.9
CCc1cc(=O)oc2cc(C)cc(OCC(=O)c3ccccc3)c12	-4	1.3*
O=C(O)/C=C/C(=O)Nc1ccc(S(=O)(=O)N2CCCCCC2)cc1	10	0.78*
COc1ccc(N2C(=O)CC(Cc3ccc(Cl)cc3)C2=O)cc1 (stereo not drawn)	21	0.69*
CC(=O)NC1=C(N(C)C)C(=O)c2ccccc2C1=O	-21	0.91
Cc1cc(I)ccc1NC(=O)/C=C/c1ccccc1Cl	3	1.1
CC1=NN(C(=O)c2cccnc2)C(C)(O)C1(C)C (stereo not drawn)	-2	0.65*
O=C(Cc1cccs1)Nc1cccc(C(F)(F)F)c1	5	1
COC(=O)/C=C1\Nc2cc([N+](=O)[O-])ccc2NC1=O	12	0.72*
Cc1ccc(N2C(=O)NC(=O)/C(=C\c3ccc(OCc4cccc(C(=O)O)c4)cc3)C2=O)cc1	52*	1
COc1ccc(N(CC(=O)Nc2ccc(I)cc2)S(=O)(=O)c2ccc(C)cc2)c(OC)c1	9	1
O=C1NN(c2ccc(Br)cc2)C(=O)/C1=C\c1ccc(-c2cccc(C(=O)O)c2)o1	23	0.93
CC1=C(C(=O)Nc2cc(Cl)ccc2C)C(c2cccc(Br)c2)NC(=S)N1 (stereo not drawn)	-5	0.95
COC(=O)c1ccc(-n2c(C)cc(C=C3C(=O)N(C)C(=O)N(C)C3=O)c2C)cc1	16	0.8*
COc1ccc(-n2c(Cc3ccccc3)n[nH]c2=S)c(OC)c1	0	0.93
SMILES	HCV NS3h FP	Cy5 interf NS3h
COc1ccccc1N1CCN(C(=O)CN(c2ccc(C)cc2)S(C)(=O)=O)CC1	4	1.1
Cc1ccc2cc(C3=C/C(=C/c4ccc([N+](=O)[O-])o4)C(=O)O3)ccc2c1	12	0.77*
O=C(Nc1ccc2nn(-c3ccccc3)nc2c1)c1cccc(F)c1	-20	0.94
Cc1cc(=O)n2[nH]c(-c3cccc(F)c3)cc2n1	-8	1.1
CC(=O)CC(=O)Nc1ccc(Cl)c(C(F)(F)F)c1	4	0.68*
CCc1cccc(C)c1NS(=O)(=O)c1c(C)cc(C)cc1C	15	1
CN(C)Cc1c(O)c[n+]([O-])c2ccccc12	4	1
O=C(c1cc(Cl)ccc1Cl)N1CCOCC1	6	1.1
CC(=O)N1CCN(c2ccc(NC(=O)c3sc4ccccc4c3Cl)cc2)CC1	2	1
CSc1ccc(CN2CCN(S(C)(=O)=O)CC2)cc1	0	1
COC(=O)c1ccccc1NC(=O)c1cnn2c(C(F)(F)F)cc(-c3ccc(OC)c(OC)c3)nc12	12	0.68*
Cc1c(Cl)cccc1-c1ccc(C(=O)Nc2cccc(Cl)c2Cl)o1	5	0.97
COc1cccc(OCCOc2cccc(/C=C3/SC(=S)NC3=O)c2)c1	20	0.92
CC(/C=C/c1ccccc1)=N/Nc1ccc([N+](=O)[O-])cc1[N+](=O)[O-]	3	1
CCOc1ccc(/C=C2\C(=O)NC(=O)N(c3ccc(C)cc3)C2=O)cc1Cl	41*	0.94
COc1cc(/C=N\N2CCN(c3ccccc3)CC2)cc(OC)c1O	-1	0.92
c1ccc(CCNc2ccnc3cc4ccccc4cc23)cc1	2	0.96
COc1cccc2cc(C(=O)Nc3ccc(I)cc3)c(=O)oc12	6	1
O=C(Cc1ccc(F)cc1)NCc1ccccc1	3	0.59*
CCN(CC)c1ccc(C(=O)Nc2ccccc2Cl)cc1	5	1
O=C1OC(/C=C/c2ccccc2)=NC/1=C/c1ccccc1	20	0.78*
COc1ccc(-c2nnc(Nc3ccccc3)c3ccccc23)cc1	35	0.85
COC(=O)C(CC(C(=O)OC)C(=O)OC)C(=O)OC	-2	1
O=[N+]([O-])c1ccc(-c2cn3c(n2)sc2ccccc23)cc1	2	0.65*
Cc1ccc(C(=O)Nc2ccc(I)cc2)cc1[N+](=O)[O-]	14	1.1
SMILES	HCV NS3h FP	Cy5 interf NS3h
CCOC(=O)C1=C(C)N=c2s/c(=C\c3ccc([N+](=O)[O-])o3)c(=O)n2C1c1cccs1 (stereo not drawn)	8	1
CN(CCOC(=O)C(C)(c1ccccc1)c1ccccc1)C(C)(C)C	6	0.76*
CC(C)(C)c1ccc(OCC(=O)Nc2cccc(OC(F)(F)F)c2)cc1	7	1
COCCOC(=O)c1c(C)oc2ccc(OCc3cccc(F)c3)cc12	9	0.93
Nc1cccc(C(=O)Nc2ccccc2)c1	1	0.99
CC(=O)c1ccc(NC(=O)c2cc3nc(-c4ccc(Br)cc4)cc(C(F)(F)F)n3n2)cc1	10	0.78*
CCOc1ccc(N(CC(=O)Nc2ccc(F)cc2)S(=O)(=O)c2ccc(SC)cc2)cc1	-14	1
Cc1cccc(Nc2c3c(c(C#N)c4nc5ccccc5n24)CCC3)c1	24	1
CC(=O)Nc1ccc(NC(=O)CCC(=O)O)cc1	-1	0.63*
COc1ccc(C(O)(CNCc2ccccc2)c2ccc(Br)cc2)cc1 (stereo not drawn)	16	0.73*
CC(=C\c1ccccc1)/C=C1/SC(=O)N(c2ccc(Cl)cc2)C1=O	16	0.78*
S=C(NCCOCCOCCNC(=S)Nc1ccccc1)Nc1ccccc1	3	1.1
Cc1ccc(C(O)C#CC(O)(c2ccccc2)c2ccccc2)o1 (stereo not drawn)	14	0.93
CCCCOc1ccc(C(=O)O/N=C(\c2ccncc2)c2ccc([N+](=O)[O-])cc2)cc1	10	0.75*
CCOC(=O)c1c(-n2c(C)cc(/C=C(\C#N)C(=O)NCC3CCCO3)c2C)sc2c1CCCC2 (stereo not drawn)	1	1
Cc1ccccc1OCC(=O)Nc1cccc(-c2nc3ccccc3[nH]2)c1	14	0.96
Cc1ccc(NC(=O)C2C3CC/C=C\CCC32)cc1 (stereo not drawn)	2	1
CCCC1C(c2ccccc2)NC(c2ccccc2)C(C)C1(O)CCC (stereo not drawn)	16	1
O=C(NCCCn1ccnc1)C(=O)Nc1ccc(Br)cc1	1	1
O=C(COc1ccc(Cl)cc1Cl)Nc1ccc(NC(=O)COc2ccc(Cl)cc2Cl)cc1	-2	1.1
Cc1ccc(/C(N)=N\OC(=O)c2ccc([N+](=O)[O-])cc2)cc1	31	0.87
N#CC1=C(N)C(C#N)(C#N)C(c2ccc(Cl)cc2Cl)C2CCCC=C12 (stereo not drawn)	0	1.2*
COc1ccc(C(=O)Nc2cc(Cl)ccc2Cl)cc1NC(=O)COc1ccc(F)cc1	0	0.93
